Screens from PubChem BioAssay.
NR3A LBD binder: NR3A (human) ligand-binding domain modulation | AID 1259313 | 340,000 tested, 2.5% active | Tm shift relative to glycine control, % at 25 µM | NR3A LBD differential scanning fluorimetry, Tm shift; 0% = protein alone, 100% = glycine-bound protein;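 active means melting temperature shift of at least 10% of the positive control shift, at one fixed dose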
Mdm2 MdmX PPI: human Mdm2/MdmX binding inhibition; O15151+Q00987; SaOS-2 split-luciferase Mdm2/MdmX complementation, luminescence; inhibition, % at 8 µM; 330,000 tested, 3% active;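 active means inhibition of at least 50% at 8 µM in the primary screen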
Beta cell apopt: beta cell apoptosis inhibition; protection from apoptosis, % (no concentration beside the values); INS-1E cytokine-induced death, ATP luminescence, 48 h; percent of positive-control rescue, neutral wells zero; 300,000 tested, 0.8% active; AID 435005;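 active means Every replicate reaches about 75%, or at least half do and their mean reaches it too, limit read from the data; inconclusive means At least half of replicates reach the limit but their mean does not; inactive means Under half of replicates reach the limit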;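 further: 0% = cytokine-treated negative control wells and 100% = positive control rescue; higher means more ATP so stronger rescue from cytokine killing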
SKKanGAS inh: SKKanGAS growth inhibition | S. pyogenes SKKanGAS, kanamycin growth, BacTiter-Glo, 6 h | inhibition, % at 7.5 µM | 300,000 tested, 1.3% active | AID 1662;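 active means mean replicate score, as percent of positive control median, at least 50; inconclusive means mean below 50 but one replicate at or above 50; inactive means mean and every replicate below 50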;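 further: strain carries kanamycin resistance gene driven by streptokinase promoter and grows in 40 µg/ml kanamycin; loss of luminescence reflects streptokinase promoter inhibition or plain growth inhibition; 0% = median of DMSO wells and 100% = positive control at its reference dose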
MPTP block: blocks calcium-induced mitochondrial swelling. isolated mouse mitochondria, Ca2+ swelling absorbance, 30 min. inhibition, % at 10 µM. 360,000 tested, 1.4% active. AID 602449;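 active means inhibition of 50% or more, scaled per plate between neutral and stimulator controls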;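 further: 0% = DMSO wells given calcium and 100% = 1 mM EGTA wells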
CSC inhib: cancer stem cell inhibition; cancer stem cell-like cells viability, luminescence; inhibition, % at 7.5 µM; 300,000 tested, 1.1% active; AID 2717; in the data active means inhibition above about 75%; inconclusive means no clear call, values can overlap the other calls; tested in HMLE shEcad cells
Rh123 counter: membrane potential counter-screen of mitochondrial pore inhibitors; shares compounds with MPTP block; isolated mitochondria, Rhodamine 123 fluorescence; inhibition, % at 10 µM; 5,000 tested, 78% active; in the data active means inhibition above about 22%;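 further: 0% = DMSO vehicle and 100% = positive control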
MPTP swell DR: dose response confirmation of mitochondrial permeability transition pore inhibitors. shares compounds with MPTP block. isolated mitochondria swelling, absorbance. IC50, µM. 780 tested, 58% active. AID 651561; in the data active means IC50 below about 20 µM
MPTP counter DR: active in counter-screen for permeability transition pore inhibitors; shares compounds with MPTP block; isolated mitochondria counterscreen, fluorescence read-out; IC50, µM; 780 tested, 49% active; AID 651564; in the data active means IC50 below about 80 µM
* hit, by the source's call; u = inconclusive; x = not tested or not shown. Sampled rows, rich in hits. Any-hit rate of the full collection: about 6.9%.

SMILES	NR3A LBD binder	Mdm2 MdmX PPI	Beta cell apopt	SKKanGAS inh	MPTP block	CSC inhib	Rh123 counter	others
CCN(C(=O)COC(=O)CCC(=O)c1ccc(Cl)cc1)c1c(N)n(Cc2ccccc2)c(=O)[nH]c1=O	-2	x	x	x	-1	x	x
O=C(CSc1nc2ccc(Cl)cc2[nH]1)NC1CCCc2ccccc21 (centres undefined)	-31	15	0	-1	63*	-24	62*
NC(=O)c1ncn([C@@H]2O[C@H](CNS(=O)(=O)c3cc4ccccc4s3)[C@@H](O)[C@H]2O)n1	0	x	x	x	2	x	x
Cn1cc(CNCc2cn(C)nc2-c2ccc(C3CCCCC3)cc2)cn1	-1	25	0	-5	92*	x	-6	MPTP swell DR=8.8*;MPTP counter DR=71*
CCOC(=O)C1CCCN(C(=O)Cn2ncc3c([nH]c4ccccc43)c2=O)C1 (centres undefined)	-1	35	-2	0	0	-10	x
O=C(COC(=O)CCc1nc2ccccc2n1-c1ccccc1)Nc1cccc(Cl)c1	4	17	-8	3	3	-18	x
Cc1nc2c(cnn2-c2ccccc2)c(=O)n1/N=C/c1ccccc1	3	1	-2	1	3	-1	x
COC(=O)c1ccc(NC(=S)NCCc2cccc(C)c2)cc1	24*	26	2	2	88*	x	91*
Cc1ccccc1NC(=S)NCCSc1ccc(Cl)cc1	-4	18	1	29	92*	20	86*
O=C(NCc1ccncc1)Nc1cccc(Cl)c1	1	10	-7	-2	3	-13	x
COc1cc(C(=O)OCC(=O)Nc2nnc(-c3ccccc3)o2)cc(OC)c1OC	1	1	1	31	1	-7	x
CN(Cc1ccc(Br)cc1)CC(O)COc1cccc(Br)c1 (centres undefined)	-3	24	-2	-5	60*	19	-4	MPTP swell DR=>100;MPTP counter DR=43*
O=[N+]([O-])c1cccc(S(=O)(=O)Nc2ccc3cn[nH]c3c2)c1	-4	2	2	x	-1	4	x
Cc1ccc(NC(=O)CNCc2cccs2)cc1Br	-2	8	-6	3	1	-7	x
Cc1ccc(NC(=O)CN2CCN(C(=O)C3CCCO3)CC2)c(C)c1 (centres undefined)	2	10	-3	2	-2	-4	x
O=C1CS/C(=N/N=C/c2cccs2)N1Cc1ccc(F)cc1	-1	20	5	10	47	-6	x
COC(=O)c1cccc(NS(=O)(=O)c2ccc(OC)c(OC)c2)c1C	0	19	13	-4	56*	4	21*
CN(C)CCCN1c2ccccc2Sc2ccc(C(F)(F)F)cc21	1	13	-1	-1	102*	9	-21
Cc1ccc(C(=O)NCC(=O)NCC(=O)OCc2ccc(Oc3ccc([N+](=O)[O-])cc3)cc2)cc1	0	25	11	17	51*	-6	52*
NC(=O)c1ccc(NC(=O)C2CCCC2)cc1	3	19	-4	-2	1	-5	x
Cc1ccc(C(OCC(O)CNC(CO)C(O)c2ccc([N+](=O)[O-])cc2)c2ccccc2)cc1 (centres undefined)	-3	31	-1	0	85*	-5	-10	MPTP swell DR=17*;MPTP counter DR=62*
S=C(NCCc1ccccc1)Nc1ccccc1N1CCOCC1	0	5	-8	-7	1	-4	x
CSc1ccccc1NC(=O)Nc1ccc(F)c(Cl)c1	42*	-6	10	0	93*	15	75*
O=S(=O)(CCNCc1ccccc1)NC1CCCCC1	0	x	x	x	-1	x	x
CS(=O)(=O)N(CC(=O)N/N=C/c1cccc2c1OCCO2)c1ccccc1Br	1	5	-4	4	-7	-10	x
SMILES	NR3A LBD binder	Mdm2 MdmX PPI	Beta cell apopt	SKKanGAS inh	MPTP block	CSC inhib	Rh123 counter	others
CCOc1ccc(S(=O)(=O)N2CCCCC2)cc1NC(=O)CN1C(=O)NC(C)(C2CC2)C1=O (centres undefined)	0	-7	1	x	0	x	x
CN1CCN(c2nc(-c3ccccc3)nc(-c3ccccc3)c2C#N)CC1	1	28	-3	7	69*	4	-5	MPTP swell DR=17*;MPTP counter DR=>80
S=c1[nH]nc(COc2ccc(Cl)cc2)n1Cc1ccco1	1	-3	-1	7	-1	13	x
CCc1ccc(S(=O)(=O)NCCc2csc(-c3ccccc3)n2)s1	-11	8	-6	-11	69*	14	81*
CN(C(=O)COC(=O)c1cc(S(=O)(=O)N2CCOCC2)ccc1Cl)C1CCS(=O)(=O)C1 (centres undefined)	0	-10	3	-4	-2	-16	x
N/C(=N\S(=O)(=O)c1cc(C(F)(F)F)cc(C(F)(F)F)c1)c1ccc(Cl)cc1	19*	27	15	20	83*	14	88*
CN(C)Cc1c(C(=O)N/N=C/c2ccccc2OCc2c(F)cccc2Cl)nnn1-c1nonc1N	1	34	8	10	0	x	x
CCOc1cc(CNCCO)cc(Br)c1OCc1cccs1	1	27	9	-5	93*	2	9	MPTP swell DR=4.1*;MPTP counter DR=23*
CCc1cc2cccc(C)c2nc1SCC(=O)Nc1cc(C)on1	-1	20	2	0	-1	30	x
COc1cc(/C=N/NC(=O)c2nnn(-c3nonc3N)c2C(C)C)ccc1OCc1ccc(F)cc1	31*	-1	31	58*	62*	-3	56*
Cc1onc(-c2ccccc2)c1C(=O)NC(=S)NNC(=O)c1ccccc1O	1	30	85*	87*	95*	9	11
COc1cccc(NC(=O)CN(C)C(=O)c2cccc(S(=O)(=O)Nc3ccccc3OC)c2)c1	0	4	1	x	0	x	x
CCOc1cc(C(=O)Nc2ccc(F)cc2)cc(Br)c1OC	-8	37	9	-6	67*	-11	79*
COc1cc2c(cc1OC)C(c1ccc(Br)cc1)CC(=O)N2 (centres undefined)	-2	21	-1	1	0	-25	x
N#Cc1ccc(CN2CCN(CC(=O)NCCc3ccc(Cl)cc3Cl)CC2)cc1	-5	7	-7	-2	0	8	x
CN(C)CCNC(=O)Nc1ccc(Cl)c(Cl)c1	-2	29	-4	5	71*	6	94*
O=C(Nc1cccnc1Cl)c1cc(-c2cccc(O)c2)on1	-22	6	-3	1	81*	6	-7	MPTP swell DR=>100;MPTP counter DR=>80
Cc1cc(C)nc(NC(N)=NCCc2ccccc2)n1	2	x	x	x	0	x	x
Cc1n[nH]c(C)c1CCCCOc1ccccc1[N+](=O)[O-]	-1	5	33	43	85*	-3	74*
O=C(c1cc2nc(-c3ccc(F)cc3)cc(C(F)(F)F)n2n1)N1CCCCC1c1cccnc1 (centres undefined)	-2	29	55	13	90*	1	90*
